Records with an inconclusive call do not appear. A call without a number means that no potency is given here. The source made the active and inactive calls. Calls come from the whole dose curve; as a rule, active = well fitted inhibition curve with a large enough effect; inconclusive = small, poorly fitted or top-dose-only effect; inactive = flat fitted curve, though single readings scatter.
Key:
Test in all cases: qHTS profiling for inhibitors of Plasmodium falciparum proliferation (AID 504749); note: nearly all actives have a fitted effect of over 60% in size
Details in all cases: P. falciparum in erythrocytes, SYBR Green DNA, 72 h; series mostly up to 28.7 µM
CP325 = tested on: CP325
In short: (§1)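 Infected RBCs, 0.3% parasitemia/2.5% Hct final; cpd 72 h, 37 C, 5% CO2; lysis buffer with saponin/triton/SYBR Green I, o/n RT dark; FI 485/535; norm. to artemisinin (0.29 uM) and DMSO.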

CP329 = tested on: CP329
In short: as §1

CP335 = tested on: CP335
In short: as §1

DFO2036 = tested on: DFO2036
In short: as §1

DIV14 = tested on: DIV14
In short: as §1

DIV17 = tested on: DIV17
In short: as §1

DIV30 = tested on: DIV30
In short: as §1

Dd2 = tested on: Dd2
In short: as §1

ECU = tested on: ECU
In short: as §1

FAB9 = tested on: FAB9
In short: as §1

GB4 = tested on: GB4
In short: as §1

HB3 = tested on: HB3
In short: as §1

ICS = tested on: ICS
In short: as §1

JCK = tested on: JCK
In short: as §1

N140 = tested on: N140
In short: as §1

P93_24 = tested on: P93_24
In short: as §1

P94_40 = tested on: P94_40
In short: as §1

PAD = tested on: PAD
In short: as §1

PC15 = tested on: PC15
In short: as §1

PC26 = tested on: PC26
In short: as §1
Potency is the fitted concentration of half-maximal effect.

Row | SMILES | Potency (CP325) | Potency (CP329) | Potency (CP335) | Potency (DFO2036) | Potency (DIV14) | Potency (DIV17) | Potency (DIV30) | Potency (Dd2) | Potency (ECU) | Potency (FAB9) | Potency (GB4) | Potency (HB3) | Potency (ICS) | Potency (JCK) | Potency (N140) | Potency (P93_24) | Potency (P94_40) | Potency (PAD) | Potency (PC15) | Potency (PC26)
1 | N[C@@H](C(=O)N[C@@H]1C(=O)N2C(C(=O)O)=C(Cl)CS[C@H]12)c1ccccc1 | inactive | inactive | inactive | inactive | inactive | inactive | inactive | inactive | inactive | inactive | inactive | inactive | inactive | inactive | inactive | inactive | inactive | inactive | inactive | inactive
2 | Nc1[nH]c(=O)ncc1F | inactive | inactive | inactive | inactive | inactive | inactive | inactive | inactive | inactive | inactive | inactive | inactive | inactive | inactive | inactive | inactive | inactive | inactive | inactive | inactive
3 | Nc1nc(N)c2nc(CNc3ccc(C(=O)NC(CCC(=O)O)C(=O)O)cc3)cnc2n1 (stereo not given) | inactive | inactive | inactive | inactive | inactive | inactive | inactive | inactive | inactive | inactive | inactive | inactive | inactive | inactive | inactive | inactive | inactive | inactive | inactive | inactive
4 | O=c1cc(O)c(Cl)c[nH]1 | inactive | inactive | inactive | inactive | inactive | inactive | inactive | inactive | inactive | inactive | inactive | inactive | inactive | inactive | inactive | inactive | inactive | inactive | inactive | inactive
5 | C[C@]12C=CC(=O)C=C1CC[C@@H]1[C@@H]2C(=O)C[C@@]2(C)[C@H]1CC[C@]2(O)C(=O)CO | inactive | inactive | inactive | inactive | inactive | inactive | inactive | inactive | inactive | inactive | inactive | inactive | inactive | inactive | inactive | inactive | inactive | inactive | inactive | inactive
6 | NC(N)=NC(N)=NCCc1ccccc1 | inactive | inactive | inactive | inactive | inactive | inactive | inactive | inactive | inactive | inactive | inactive | inactive | inactive | inactive | inactive | inactive | inactive | inactive | inactive | inactive
7 | Nc1ccc(S(=O)(=O)Nc2ccccn2)cc1 | inactive | inactive | inactive | inactive | inactive | inactive | inactive | inactive | inactive | inactive | inactive | inactive | inactive | inactive | inactive | – | – | inactive | inactive | inactive
8 | CC(C)Cn1cnc2c(N)nc3ccccc3c21 | inactive | inactive | inactive | inactive | inactive | inactive | inactive | inactive | inactive | inactive | inactive | – | inactive | inactive | inactive | inactive | inactive | inactive | inactive | inactive
9 | COc1cc(NS(=O)(=O)c2ccc(N)cc2)nc(OC)n1 | inactive | inactive | inactive | inactive | inactive | inactive | inactive | inactive | inactive | inactive | inactive | inactive | – | inactive | inactive | inactive | inactive | inactive | inactive | –
10 | CCCc1nc(C)c2c(=O)[nH]c(-c3cc(S(=O)(=O)N4CCN(CC)CC4)ccc3OCC)nn12 | inactive | inactive | inactive | inactive | 5.36 µM (active) | 10.7 µM (active) | – | inactive | – | inactive | inactive | – | 4.47 µM (active) | inactive | – | 8.91 µM (active) | inactive | – | – | inactive
11 | CNNCc1ccc(C(=O)NC(C)C)cc1 | inactive | inactive | inactive | inactive | – | – | inactive | inactive | inactive | inactive | inactive | inactive | – | inactive | inactive | inactive | inactive | inactive | inactive | inactive
12 | Cn1nnc2c(C(N)=O)ncn2c1=O | inactive | inactive | inactive | inactive | – | inactive | inactive | inactive | inactive | inactive | inactive | inactive | inactive | inactive | inactive | inactive | inactive | inactive | inactive | inactive
13 | Cc1nnc(NS(=O)(=O)c2ccc(N)cc2)s1 | inactive | inactive | inactive | inactive | inactive | inactive | inactive | inactive | inactive | inactive | inactive | inactive | inactive | inactive | inactive | inactive | inactive | – | inactive | inactive
14 | COC(=O)Nc1nc2ccc(Sc3ccccc3)cc2[nH]1 | inactive | inactive | inactive | inactive | inactive | inactive | inactive | inactive | inactive | inactive | inactive | inactive | inactive | inactive | inactive | inactive | inactive | inactive | inactive | inactive
15 | CCN(C)C(=O)Oc1cccc([C@H](C)N(C)C)c1 | inactive | inactive | inactive | inactive | inactive | inactive | inactive | inactive | inactive | inactive | inactive | inactive | inactive | inactive | inactive | inactive | inactive | inactive | inactive | inactive
16 | S=P(N1CC1)(N1CC1)N1CC1 | inactive | inactive | inactive | inactive | inactive | inactive | – | inactive | inactive | inactive | inactive | inactive | inactive | inactive | inactive | inactive | inactive | inactive | inactive | inactive
17 | CC[C@H](NC(C)C)[C@H](O)c1ccc(O)c2[nH]c(=O)ccc12 | inactive | inactive | inactive | inactive | inactive | inactive | – | inactive | inactive | inactive | inactive | inactive | inactive | inactive | inactive | inactive | inactive | inactive | inactive | inactive
18 | NC(=O)c1cccnc1 | inactive | inactive | inactive | inactive | – | inactive | inactive | inactive | inactive | inactive | inactive | inactive | inactive | inactive | inactive | inactive | inactive | inactive | inactive | inactive
19 | CCn1cc(C(=O)O)c(=O)c2cc(F)c(N3CCNCC3)nc21 | inactive | inactive | inactive | – | inactive | inactive | inactive | – | inactive | inactive | inactive | inactive | – | inactive | inactive | – | inactive | inactive | inactive | inactive
20 | O=c1oc2c(O)c(O)cc3c(=O)oc4c(O)c(O)cc1c4c23 | inactive | inactive | 0.849 µM (active) | – | – | – | – | 2 µM (active) | – | – | 0.849 µM (active) | 2 µM (active) | 0.891 µM (active) | inactive | – | – | – | – | 6.31 µM (active) | –
21 | COc1ccc(C(=O)CC(=O)c2ccc(C(C)(C)C)cc2)cc1 | inactive | inactive | inactive | inactive | inactive | inactive | inactive | – | inactive | inactive | inactive | – | – | inactive | inactive | inactive | inactive | inactive | inactive | inactive
22 | O=P(O)(O)C(O)(Cc1cccnc1)P(=O)(O)O | inactive | inactive | inactive | inactive | inactive | inactive | – | inactive | inactive | inactive | inactive | inactive | inactive | inactive | inactive | inactive | inactive | inactive | inactive | inactive
23 | OC(Cn1cncn1)(Cn1cncn1)c1ccc(F)cc1F | inactive | inactive | inactive | inactive | – | inactive | inactive | inactive | inactive | inactive | inactive | inactive | inactive | inactive | inactive | inactive | inactive | inactive | inactive | inactive
24 | CCOCC(O)COc1ccc(NC(=O)CC[S+](C)C)cc1 (stereo not given) | inactive | inactive | inactive | inactive | inactive | inactive | inactive | inactive | inactive | inactive | inactive | inactive | – | inactive | inactive | inactive | inactive | inactive | inactive | inactive
25 | CCC(C)(C)c1ccc(CC(C)CN2C[C@@H](C)O[C@@H](C)C2)cc1 (stereo not given in full) | inactive | inactive | inactive | inactive | – | inactive | inactive | – | inactive | inactive | inactive | – | – | inactive | inactive | inactive | inactive | inactive | inactive | inactive
26 | CC1=CC(=O)c2ccccc2C1=O | inactive | inactive | inactive | inactive | – | – | inactive | inactive | inactive | inactive | – | inactive | – | inactive | inactive | inactive | inactive | inactive | – | inactive
27 | CN1CCN(c2c(F)cc3c(=O)c(C(=O)O)cn4c3c2OCN4C)CC1 | inactive | inactive | inactive | inactive | inactive | inactive | inactive | inactive | inactive | inactive | inactive | inactive | inactive | inactive | inactive | – | inactive | inactive | inactive | inactive

Reference: PubChem BioAssay (NCATS)
